Source: the supplement of paper PMC10849652
The full data set covers some 7,900 targets. This sample favours those with a hit. About 0.6% of all pairs of compound and target were hits. A number with no mark means an inactive call.

Experiments:
Test in all cases: log2 fold change, soluble protein after heating vs DMSO (PISA); higher = thermal stabilisation; K562 cells, 10 uM, 30 min; active = over 0.2 and 3.5 SD of the protein, either way, in both replicates (recomputed)
[1] = compound: CN1CCN(CCOc2cc(OC3CCOCC3)c3c(Nc4c(Cl)ccc5c4OCO5)ncnc3c2)CC1 [saracatinib]
How it was run: (§1)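 For each measurement, 10 μM compound was applied for 30 min to K562 cells at 2×10^6 cells/mL. Aliquots were heated for 3 min across 48°C-58°C, pooled, and extracted in PBS with 0.5% NP-40 at 4°C; the supernatant after 21,000xg for 90 min was soluble protein. This was quantified by TMTpro 16plex LC-MS/MS with channel sums equalised, and thermal stability was reported relative to control samples from duplicates, on a log2 fold-change scale.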

[2] = compound: CN1CCN(c2nc(C3=C(c4c[nH]c5ccccc45)C(=O)NC3=O)c3ccccc3n2)CC1 [sotrastaurin]
How it was run: as §1

[3] = compound: CN1CC[C@H](c2c(O)cc(O)c3c(=O)cc(-c4ccccc4Cl)oc23)[C@H](O)C1 [alvocidib]
How it was run: as §1

[4] = compound: CN1CCc2c(c3ccccc3n2Cc2ccc(C(=O)NO)cc2)C1 [Tubastatin A]
How it was run: as §1

[5] = compound: CNC(=O)C1=CC=CC=C1NC2=NC(=NC=C2Cl)NC3=C(C=C(C=C3)N4CCOCC4)OC
How it was run: as §1

[6] = compound: CNC(=O)c1ccc(Nc2ncc(C(F)(F)F)c(NCc3nccnc3N(C)S(C)(=O)=O)n2)cc1 [defactinib]
How it was run: as §1

[7] = compound: CNc1nc(-c2ccc3c(N)n[nH]c3c2)cc(N2C[C@@H](C(=O)NC3CCCCC3)CC[C@H]2C)n1
How it was run: as §1

[8] = compound: COC(=O)[C@H](CCSC)NC(=O)C1=C(C=C(C=C1)NC[C@H](CS)N)C2=CC=CC=C2
How it was run: as §1

[9] = compound: COC1=CC=C(C=C1)CN2C=CC3=C2C=C(C=C3)C(=O)NO
How it was run: as §1

[10] = compound: CON(C)C(=O)N1N=C(c2cc(F)ccc2F)S[C@@]1(CCCN)c1ccccc1 [filanesib]
How it was run: as §1

[11] = compound: CO[C@H]1C[C@@H]2CC[C@@H](C)[C@@](O)(O2)C(=O)C(=O)N2CCCC[C@H]2C(=O)O[C@H]([C@H](C)C[C@@H]2CC[C@H](n3cnnn3)[C@H](OC)C2)CC(=O)[C@H](C)/C=C(\C)[C@@H](O)[C@@H](OC)C(=O)[C@H](C)C[C@H](C)/C=C/C=C/C=C/1C [zotarolimus]
How it was run: as §1

[12] = compound: COc1cc(C(=O)O)ccc1NC(=O)[C@@H]1N[C@@H](CC(C)(C)C)[C@](C#N)(c2ccc(Cl)cc2F)[C@H]1c1cccc(Cl)c1F [idasanutlin]
How it was run: as §1

[13] = compound: COc1cc(Nc2ncc3c(n2)-c2ccc(Cl)cc2C(c2c(F)cccc2OC)=NC3)ccc1C(=O)O [alisertib]
How it was run: as §1

[14] = compound: COc1cc2nc(-c3cc(F)ccc3O)nc(N[C@@H]3CNC[C@H]3C(C)(C)O)c2cc1OC
How it was run: as §1

[15] = compound: COc1cc2ncnc(Nc3ccc(F)c(Cl)c3)c2cc1OCCCN1CCOCC1 [gefitinib]
How it was run: as §1

[16] = compound: COc1cccc2cc(-c3nc([C@H]4CC[C@H](C(=O)O)CC4)n4ncnc(N)c34)[nH]c12
How it was run: as §1

[17] = compound: CS(=O)(=O)CCNCc1ccc(-c2ccc3ncnc(Nc4ccc(OCc5cccc(F)c5)c(Cl)c4)c3c2)o1 [lapatinib]
How it was run: as §1

[18] = compound: CS(=O)(=O)N1CCN(Cc2cc3nc(-c4cccc5[nH]ncc45)nc(N4CCOCC4)c3s2)CC1 [pictilisib]
How it was run: as §1

[19] = compound: CNCc1ccc(-c2[nH]c3cc(F)cc4c3c2CCNC4=O)cc1 [rucaparib]
How it was run: as §1

[20] = compound: COC(=O)N[C@@H](C)CNc1nccc(-c2cn(C(C)C)nc2-c2cc(Cl)cc(NS(C)(=O)=O)c2F)n1 [encorafenib]
How it was run: as §1

Chain of UniProt Q5THK1 (Q5THK1 whole entry, looked up): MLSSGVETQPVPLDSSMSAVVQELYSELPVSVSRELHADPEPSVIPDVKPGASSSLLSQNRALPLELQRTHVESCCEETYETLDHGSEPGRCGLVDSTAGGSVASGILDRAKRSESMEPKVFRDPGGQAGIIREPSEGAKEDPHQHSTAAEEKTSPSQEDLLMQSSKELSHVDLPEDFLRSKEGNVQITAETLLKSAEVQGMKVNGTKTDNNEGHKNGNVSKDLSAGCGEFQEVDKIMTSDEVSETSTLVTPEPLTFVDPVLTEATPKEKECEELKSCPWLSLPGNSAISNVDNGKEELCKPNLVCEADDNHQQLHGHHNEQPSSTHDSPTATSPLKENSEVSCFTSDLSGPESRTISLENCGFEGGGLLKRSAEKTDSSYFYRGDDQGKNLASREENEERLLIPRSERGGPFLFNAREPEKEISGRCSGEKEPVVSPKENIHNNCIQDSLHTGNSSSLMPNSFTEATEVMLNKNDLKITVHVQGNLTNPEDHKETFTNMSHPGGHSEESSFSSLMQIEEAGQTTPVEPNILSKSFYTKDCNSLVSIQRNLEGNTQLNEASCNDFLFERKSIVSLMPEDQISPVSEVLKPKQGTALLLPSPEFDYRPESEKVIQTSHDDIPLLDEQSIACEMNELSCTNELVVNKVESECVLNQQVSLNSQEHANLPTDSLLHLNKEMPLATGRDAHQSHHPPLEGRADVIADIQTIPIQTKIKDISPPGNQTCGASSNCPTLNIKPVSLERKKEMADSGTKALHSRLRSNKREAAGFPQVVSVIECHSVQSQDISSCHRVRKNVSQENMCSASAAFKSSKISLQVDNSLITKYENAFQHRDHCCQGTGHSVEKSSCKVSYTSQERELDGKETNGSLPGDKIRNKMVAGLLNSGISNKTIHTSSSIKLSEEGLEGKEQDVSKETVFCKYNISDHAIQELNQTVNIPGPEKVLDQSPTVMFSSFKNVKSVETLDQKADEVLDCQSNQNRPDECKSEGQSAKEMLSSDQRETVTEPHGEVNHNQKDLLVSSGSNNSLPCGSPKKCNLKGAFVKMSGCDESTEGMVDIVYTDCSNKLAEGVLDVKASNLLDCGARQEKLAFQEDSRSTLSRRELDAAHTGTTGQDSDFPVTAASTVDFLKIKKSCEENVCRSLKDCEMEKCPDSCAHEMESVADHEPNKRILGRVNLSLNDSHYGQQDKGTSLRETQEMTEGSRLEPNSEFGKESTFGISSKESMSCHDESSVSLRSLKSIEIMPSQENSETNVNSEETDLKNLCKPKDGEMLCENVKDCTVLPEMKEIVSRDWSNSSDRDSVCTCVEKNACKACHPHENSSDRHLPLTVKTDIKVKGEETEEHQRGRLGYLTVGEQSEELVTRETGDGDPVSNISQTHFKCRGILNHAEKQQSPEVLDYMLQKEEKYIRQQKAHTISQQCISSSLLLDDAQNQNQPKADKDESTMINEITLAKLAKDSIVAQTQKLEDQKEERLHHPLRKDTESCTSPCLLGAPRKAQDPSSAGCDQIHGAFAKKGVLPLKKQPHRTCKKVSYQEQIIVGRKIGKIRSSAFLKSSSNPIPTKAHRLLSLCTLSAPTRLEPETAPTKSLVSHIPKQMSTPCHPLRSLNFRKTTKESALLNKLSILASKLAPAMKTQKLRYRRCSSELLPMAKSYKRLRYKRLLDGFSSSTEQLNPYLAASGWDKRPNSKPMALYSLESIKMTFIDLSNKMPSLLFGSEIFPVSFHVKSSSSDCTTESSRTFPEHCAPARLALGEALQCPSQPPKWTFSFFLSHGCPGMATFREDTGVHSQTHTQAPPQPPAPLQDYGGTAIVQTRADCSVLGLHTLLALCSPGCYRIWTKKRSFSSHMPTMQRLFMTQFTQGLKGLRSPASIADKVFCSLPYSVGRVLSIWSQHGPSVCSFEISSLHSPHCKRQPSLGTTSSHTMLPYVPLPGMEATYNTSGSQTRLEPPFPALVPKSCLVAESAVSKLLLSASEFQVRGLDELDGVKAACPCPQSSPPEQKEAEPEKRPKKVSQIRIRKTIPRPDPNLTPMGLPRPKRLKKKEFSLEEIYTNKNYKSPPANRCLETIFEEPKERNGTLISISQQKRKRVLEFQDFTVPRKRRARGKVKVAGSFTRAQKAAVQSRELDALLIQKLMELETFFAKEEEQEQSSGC
Chain of UniProt P27815 (P27815 whole entry, looked up): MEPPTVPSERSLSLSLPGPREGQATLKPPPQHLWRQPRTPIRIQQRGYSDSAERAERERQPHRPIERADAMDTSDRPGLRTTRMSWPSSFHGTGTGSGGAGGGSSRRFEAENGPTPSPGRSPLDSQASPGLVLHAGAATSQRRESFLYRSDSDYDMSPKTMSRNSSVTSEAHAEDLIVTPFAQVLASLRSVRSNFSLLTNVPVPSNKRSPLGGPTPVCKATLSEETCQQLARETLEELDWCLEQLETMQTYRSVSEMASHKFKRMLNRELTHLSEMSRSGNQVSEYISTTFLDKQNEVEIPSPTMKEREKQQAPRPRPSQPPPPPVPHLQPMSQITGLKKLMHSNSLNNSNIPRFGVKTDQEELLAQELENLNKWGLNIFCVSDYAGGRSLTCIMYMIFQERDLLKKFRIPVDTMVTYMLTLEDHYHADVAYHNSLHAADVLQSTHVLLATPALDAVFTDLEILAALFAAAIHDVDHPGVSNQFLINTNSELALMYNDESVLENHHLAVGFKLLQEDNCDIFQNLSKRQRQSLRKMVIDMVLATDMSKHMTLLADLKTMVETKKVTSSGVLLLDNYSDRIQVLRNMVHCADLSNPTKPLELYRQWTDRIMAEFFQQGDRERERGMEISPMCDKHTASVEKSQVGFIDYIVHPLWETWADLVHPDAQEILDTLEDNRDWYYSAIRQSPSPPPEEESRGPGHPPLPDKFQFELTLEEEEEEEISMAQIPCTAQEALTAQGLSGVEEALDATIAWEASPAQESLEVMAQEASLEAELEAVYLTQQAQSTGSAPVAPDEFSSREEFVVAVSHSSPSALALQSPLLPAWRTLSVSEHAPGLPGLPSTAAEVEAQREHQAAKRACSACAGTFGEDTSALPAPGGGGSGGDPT
Chain of UniProt Q68D20 (Q68D20 whole entry, looked up): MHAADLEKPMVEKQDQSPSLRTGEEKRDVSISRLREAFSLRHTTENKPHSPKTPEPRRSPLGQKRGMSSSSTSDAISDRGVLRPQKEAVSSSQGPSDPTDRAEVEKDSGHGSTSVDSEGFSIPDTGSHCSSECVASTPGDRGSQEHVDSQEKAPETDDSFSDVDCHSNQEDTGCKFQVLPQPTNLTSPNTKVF
Chain of UniProt Q86YH6 (Q86YH6 whole entry, looked up): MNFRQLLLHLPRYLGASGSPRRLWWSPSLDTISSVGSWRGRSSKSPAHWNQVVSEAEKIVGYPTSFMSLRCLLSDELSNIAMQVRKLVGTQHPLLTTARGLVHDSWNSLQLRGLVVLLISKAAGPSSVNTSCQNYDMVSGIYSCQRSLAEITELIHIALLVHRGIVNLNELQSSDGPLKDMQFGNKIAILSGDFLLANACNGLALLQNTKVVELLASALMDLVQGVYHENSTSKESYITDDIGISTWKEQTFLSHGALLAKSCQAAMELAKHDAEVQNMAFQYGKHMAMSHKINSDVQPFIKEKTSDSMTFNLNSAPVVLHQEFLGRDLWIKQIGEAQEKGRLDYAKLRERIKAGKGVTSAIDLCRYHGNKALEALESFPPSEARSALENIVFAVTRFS
Chain of UniProt Q9UHX1 (Q9UHX1 whole entry, looked up): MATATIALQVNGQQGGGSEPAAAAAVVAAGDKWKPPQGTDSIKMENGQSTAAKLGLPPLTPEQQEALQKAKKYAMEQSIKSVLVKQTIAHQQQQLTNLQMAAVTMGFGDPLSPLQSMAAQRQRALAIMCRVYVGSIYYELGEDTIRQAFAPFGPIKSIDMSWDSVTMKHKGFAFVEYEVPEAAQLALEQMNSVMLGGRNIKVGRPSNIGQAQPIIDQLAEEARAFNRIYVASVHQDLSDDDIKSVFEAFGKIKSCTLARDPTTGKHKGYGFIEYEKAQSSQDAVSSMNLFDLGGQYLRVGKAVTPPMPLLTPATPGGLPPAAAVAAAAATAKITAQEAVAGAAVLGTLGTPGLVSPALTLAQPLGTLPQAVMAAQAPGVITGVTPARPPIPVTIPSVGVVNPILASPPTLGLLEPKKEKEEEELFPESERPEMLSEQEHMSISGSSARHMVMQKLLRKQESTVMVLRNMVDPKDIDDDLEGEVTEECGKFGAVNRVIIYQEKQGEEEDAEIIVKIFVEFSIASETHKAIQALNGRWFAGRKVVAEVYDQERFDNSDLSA
Chain of UniProt P05423 (P05423 whole entry, looked up): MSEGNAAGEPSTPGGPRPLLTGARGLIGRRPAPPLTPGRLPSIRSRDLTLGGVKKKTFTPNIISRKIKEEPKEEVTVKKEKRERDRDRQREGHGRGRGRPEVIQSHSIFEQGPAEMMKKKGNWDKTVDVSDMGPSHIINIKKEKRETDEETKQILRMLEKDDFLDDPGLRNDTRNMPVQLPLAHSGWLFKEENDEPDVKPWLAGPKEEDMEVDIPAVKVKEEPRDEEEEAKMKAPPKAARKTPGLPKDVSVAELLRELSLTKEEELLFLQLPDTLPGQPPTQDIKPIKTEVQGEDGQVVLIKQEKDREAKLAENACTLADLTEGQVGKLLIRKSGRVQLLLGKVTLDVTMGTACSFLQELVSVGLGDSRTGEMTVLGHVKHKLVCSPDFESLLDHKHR
Chain of UniProt Q14442 (Q14442 whole entry, looked up): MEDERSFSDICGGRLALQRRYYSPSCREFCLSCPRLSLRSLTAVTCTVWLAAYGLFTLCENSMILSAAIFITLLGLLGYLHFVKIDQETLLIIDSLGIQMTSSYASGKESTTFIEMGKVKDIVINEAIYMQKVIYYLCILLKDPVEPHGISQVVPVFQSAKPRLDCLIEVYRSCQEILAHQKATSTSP
Chain of UniProt Q15126 (Q15126 whole entry, looked up): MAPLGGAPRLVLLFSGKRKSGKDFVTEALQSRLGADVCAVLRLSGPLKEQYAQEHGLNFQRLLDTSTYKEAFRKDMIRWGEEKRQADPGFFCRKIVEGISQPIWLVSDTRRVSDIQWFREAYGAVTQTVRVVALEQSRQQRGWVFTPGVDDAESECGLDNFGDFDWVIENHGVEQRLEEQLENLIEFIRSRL

Target | log2 fold change [1] | log2 fold change [2] | log2 fold change [3] | log2 fold change [4] | log2 fold change [5] | log2 fold change [6] | log2 fold change [7] | log2 fold change [8] | log2 fold change [9] | log2 fold change [10] | log2 fold change [11] | log2 fold change [12] | log2 fold change [13] | log2 fold change [14] | log2 fold change [15] | log2 fold change [16] | log2 fold change [17] | log2 fold change [18] | log2 fold change [19] | log2 fold change [20]
POLR3D (UniProt P05423) | 0.264 | -0.029 | 0.024 | 1.53 | -0.074 | -0.027 | 0.425 | -0.08 | -0.014 | 0.041 | 0.065 | 0.574 (active) | -0.091 | -0.017 | 0.036 | -0.136 | -0.001 | 0.013 | – | –
PNN (UniProt Q9H307) | -0.037 | -0.044 | -0.12 | – | -0.067 | – | -0.071 | – | -0.004 | 0.083 | -0.047 | 0.125 | -0.017 | -0.14 | 0.031 | 0.056 | -0.037 | -0.015 | 0.303 | -0.174
PDSS2 (UniProt Q86YH6) | 0.159 | 0.218 | -0.053 | -0.013 | -0.019 | -0.076 | -0.025 | -0.042 | 0.23 | 0.025 | 0.184 | 0.157 | – | -0.286 | 0.15 | – | 0.162 | -0.038 | 0.07 | -0.154
PMVK (UniProt Q15126) | -0.021 | -0.003 | -0.032 | 0.229 | -0.051 | 0.02 | -0.039 | -0.368 | – | 0.198 | 0.083 | 0.064 | 0.047 | – | -0.189 | -0.144 | – | 0.073 | – | –
PCBP2 (UniProt F8VZX2) | 0.009 | – | -0.3 | – | 0.06 | – | 0.084 | – | 0.03 | – | 0.158 | – | -0.04 | – | -0.111 | -0.018 | – | – | – | –
PSD3 (UniProt Q9NYI0) | – | – | -0.054 | – | – | -0.004 | – | -0.019 | -0.003 | – | 0.074 | 0.015 | -0.003 | 0.141 | 0.036 | 0.069 | -0.07 | – | -0.03 | 0.003
PPP1R12C (UniProt Q9BZL4) | -0.115 | -0.157 | – | 0.014 | 0.113 | -0.205 | -0.164 | 0.035 | – | 0.066 | – | – | 0.071 | -0.237 | 0.074 | -0.009 | 0.084 | -0.228 | 0.184 | -0.013
PIGH (UniProt Q14442) | -0.099 | – | 0.022 | -0.274 (active) | 0.012 | 0.005 | 0.025 | -0.001 | -0.029 | – | 0.031 | -0.127 | 0.003 | -0.019 | – | 0.038 | -0.009 | 0.04 | 0.037 | -0.068
PLCL1 (UniProt Q15111) | – | 0.032 | 0.109 | 0.166 | -0.131 | -0.02 | – | 0.047 | 0.048 | -0.036 | 0.09 | 0.062 | -0.107 | – | 0.118 | 0.229 | – | -0.073 | 0.2 | 0.018
PPP1R12B isoform 6 (UniProt O60237) | – | – | – | – | 0 | – | – | – | – | – | – | – | – | – | 0.077 | – | – | – | – | –
PIAS4 (UniProt Q8N2W9) | -0.207 | – | – | -0.057 | – | – | -0.043 | – | 0.049 | – | – | – | -0.566 | 0.069 | – | -0.167 | -0.017 | -0.257 | – | –
PSMD8 (UniProt K7ERW6) | – | – | – | 0.235 | – | 0.011 | – | 0.066 | -0.188 | – | – | – | – | – | – | – | – | – | – | –
PSMA3 (UniProt H0YJ03) | -0.185 | – | 0.073 | 0.314 | – | -0.023 | 0.067 | 0.087 | 0.362 | – | -0.004 | 0.009 | – | 0.203 | – | – | 0.021 | – | 0.151 | -0.142
PRR14L (UniProt Q5THK1) | – | – | 0.016 | 0.053 | – | 0.286 | – | 0.125 | – | – | -0.083 | 0 | – | 0.069 | -0.065 | – | 0.1 | 0.103 | – | –
PHLDB1 isoform 2 (UniProt Q86UU1) | -0.02 | – | -0.353 | -0.023 | -0.164 | -0.035 | 0.066 | -0.001 | 0 | – | 0.014 | -0.033 | -0.098 | -0.069 | 0.149 | -0.032 | -0.039 | -0.498 (active) | 0.011 | 0.089
PUF60 isoform 2 (UniProt Q9UHX1) | 0.107 | – | -0.306 | 0.202 | – | -0.165 | -0.403 | -0.089 | – | – | 0.18 | -0.042 | -0.203 | -0.071 | – | 0.027 | 0.407 | – | – | –
PAN2 (UniProt Q504Q3) | 0.113 | – | – | – | – | 0.001 | -0.048 | -0.045 | – | – | – | – | – | – | 0.013 | – | – | – | -0.656 (active) | 0.073
PDE4A (UniProt P27815) | – | – | -0.263 | 0.054 | 0.017 | -0.145 | – | -0.018 | -0.442 | – | 0.07 | 0.098 | – | 0.112 | – | – | -0.016 | – | – | –
PTP4A3 (UniProt O75365) | – | – | – | – | – | -1.14 (active) | – | -0.029 | – | – | – | – | – | – | – | – | – | – | – | –
PPP2R5B (UniProt Q15173) | -0.161 | – | – | – | -0.064 | 0.051 | -0.043 | -0.135 | – | – | – | -0.065 | 0.088 | 0.148 | -0.079 | -0.058 | 0.051 | 0.01 | -0.015 | 0.07
PSMA3 (UniProt G3V4X5) | – | – | – | – | – | 0.061 | – | -0.208 | -0.122 | – | – | – | – | 0.255 | – | – | -0.18 | – | – | –
PMS2CL (UniProt Q68D20) | – | – | – | – | – | – | – | – | – | – | – | – | -0.254 | – | 0.033 | -0.099 | – | – | – | –
PHRF1 (UniProt Q9P1Y6) | – | – | – | – | -0.022 | – | – | – | – | – | – | – | -0.001 | 0.049 | – | -0.121 | 0.194 | – | – | –
PSMC3 (UniProt E9PLG2) | -0.197 | 0.081 | – | 0.079 | – | 0.172 | -0.252 | -0.026 | -0.612 | 0.17 | – | – | 0.071 | – | – | 0.079 | – | – | – | –
